HT1080-NT tox: kills 2HG-producing HT-1080-NT fibrosarcoma cells | HT-1080-NT fibrosarcoma viability, CellTiter-Glo ATP luminescence, 48 h | Potency, µM (highest dose often 46.1 µM), inactives show at the highest dose activity, negative = less viability, usual class: cytotoxic | 360,000 tested, 1.6% active | AID 686970;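 further: NT is the 2HG producing partner of a matched IDH1 knockdown line; 0% = DMSO-treated cells and -100% = media-only wells without cells; nearly all actives have a fitted effect of over 55% in size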
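Toxicity toward the 2HG-producing NT line was scored as %Activity, normalised to DMSO and no-cell wells, from CellTiter-Glo luminescence after 48 hours' treatment.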
S2 tox: reduces viability in counter-screen for ATXN expression inhibitors. S2 cells (HEK-293 line with an ATXN2-luciferase reporter) viability, CellTiter-Fluor protease fluorescence, 24 h. Potency, µM (doses to about 56.7 µM), hits mostly cytotoxic. 400,000 tested, 0.49% active; further: nearly all actives have a fitted effect of over 40% in size
ATXN2 expr inh: reduces ATXN2 reporter expression in HEK-293 cells; 360,000 tested, 0.72% active; HEK-293 ATXN2-luciferase reporter, luminescence, 24 h; AID 1745845; Potency, µM (series often up to 57 µM), without a hit: at the highest dose activity change, negative = inhibition, actives largely listed as inhibitors; further: on the % scale 0 is the no-effect control and ±100 the full control effect; nearly all actives have a fitted effect of over 55% in size
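qHTS (up to 57 uM final) was run with 24 h compound exposure of reporter cells at 37 °C. Each well was multiplexed: SteadyGlo luminescence measured ATXN2-luciferase expression after a fluorogenic Gly-Phe-AFC viability readout (25 uM final).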
TGFb inhibitor: TGF-b pathway inhibition; 410,000 tested, 1.2% active; Potency, µM (highest dose often 46.1 µM), for the others: top-dose activity, negative = inhibition, actives largely listed as inhibitors; HepG2 CAGA-GFP TGF-b/SMAD3 reporter, GFP fluorescence, 18 h; TGF-beta stimulated, 500 pg/mL final; AID 588855; further: on the % scale 0 is the no-effect control and ±100 the full control effect; nearly all actives have a fitted effect of over 65% in size
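Smad-responsive CAGA-GFP expression was quantified in HEPG2 cells exposed to compounds and 500 pg/mL final TGF-beta for 18 h at 37 degrees C; unstimulated wells defined full inhibition.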
HT1080 IDH1KD tx: toxicity to HT-1080 IDH1 knockdown cells (counter line). Potency, µM (titrated, usually from 46.1 µM), for inactives: at the top dose activity, negative = toxicity, most hits filed as cytotoxic. 360,000 tested, 2% active. HT-1080 IDH1 knockdown viability, ATP luminescence, 48 h;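 further: 0% = DMSO wells and -100% = cell-free medium wells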
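IDH1KD HT-1080 cells, 750/well, RPMI + 5% FBS; compound pinned after 2 h settling; 48 h, 37 °C; CellTiter-Glo luminescence; % activity normalised to DMSO and no-cell wells; curves fitted, classed by r2 and efficacy.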
HepG2 viability: counter-screen for TGF-b inhibitors: cytotoxicity in HepG2 cells; AID 588856; HepG2 CAGA-GFP viability, ATP luminescence, 18 h; Potency, µM (doses to about 46.1 µM), inactives show at the highest dose activity change, negative = cytotoxicity, actives largely listed as cytotoxic; 410,000 tested, 0.76% active
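HepG2 CAGA-GFP cells (1000/well, DMEM with 1% FBS) received compound, then TGF-beta at 500 pg/mL final, and were incubated 18 hours at 37 degrees C. Viability was read by CellTiter-Glo luminescence. Media-only wells were set as complete cell-killing and DMSO as no toxicity.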
The depositor's hits bear a star; i = inactive; ? = inconclusive; nt = no result shown; [ ] = dose if it differs, or a comment. In the library only some 3.8% were active in any assay of this set; here they are far more common. The call rests on the fitted dose curve; in most records, active means well fitted curve in the direction sought with a large enough effect; inconclusive means small, poorly fitted or top-dose-only effect, or another doubt; inactive means no such curve, though single readings can be large; an effect the other way counts as inactive or inconclusive. Potency means the concentration at half of the fitted maximal effect.

SMILES	HT1080-NT tox	S2 tox	ATXN2 expr inh	TGFb inhibitor	HT1080 IDH1KD tx	HepG2 viability
O=C(N/N=C/c1ccccc1Cl)c1n[nH]c2c1CCCC2	3.4%	i	nt	4.5%	2.3%	-32.6%
CCc1cccc2sc(N3CCN(C(=O)c4ccc([N+](=O)[O-])o4)CC3)nc12	-24.6%	nt	?	17.8µM*	?	-96.3%
CCOc1ccc(N(C)C(=O)c2oc(=O)c3ccccc3c2-c2ccccc2)cc1	nt	nt	nt	15.8µM*	nt	-30.6%
O=C(O)c1cc(/C=C/c2ccc(N3CCOCC3)c([N+](=O)[O-])c2)nc2ccccc12	22.0%	?	-14.8%	-4.8%	6.7%	-9.7%
Cc1cc(C)cc(C(=O)NC(=S)Nc2ccc(-c3cc4ccccc4oc3=O)cc2)c1	2.7%	?	6.31µM*	2.0%	15.4%	1.0%
Cc1cc(C)cc(NC(=O)CSc2nc3c([nH]c4ccccc43)c(=O)n2-c2ccc(F)cc2)c1	nt	i	0.5%	?	nt	-47.7%
Cc1c(C(=O)NCC2(c3ccccc3)CCOCC2)cnn1-c1nccc(-c2ccco2)n1	nt	i	nt	nt	nt	nt
Cc1cc(-c2cc(F)cc3c2OC(CNC(=O)[C@@H]2CCC(=O)N2)C3)ccc1F (stereo not given in full)	nt	i	nt	nt	nt	nt
CCOc1ccc(OCc2ccc(C(=O)N/N=C(\C)c3ccccn3)cc2)cc1	?	?	2.82µM*	-23.3%	?	-4.3%
COC(=O)c1ccccc1NC(=O)c1ccc(Cn2cc(Cl)cn2)o1	?	?	-22.0%	-1.3%	20.6µM*	-12.4%
Cc1cc2c3c(c1)C1(C(=O)N3C(C)(C)CC2C)C(C#N)=C(N)OC2=C1C(=O)CC(C)(C)C2 (stereo not given)	-6.0%	i	-1.7%	6.2%	-9.3%	0.1%
CCN1CCN(c2oc(/C=C/c3ccc(OC)c(OC)c3)nc2C#N)CC1	nt	nt	nt	?	nt	-25.1%
O=C(CSc1c2c(nc3cc(Cl)ccc13)CCCC2)N1CCN(c2ccccc2)CC1	nt	nt	nt	?	nt	-90.5%
CCOc1ccccc1NC(=O)c1nc(S(=O)(=O)Cc2ccccc2F)ncc1Cl	nt	nt	nt	?	nt	-17.5%
Cc1ccc(C(=O)Nc2nc(-c3ccccn3)cs2)s1	-28.3%	i	?	?	?	-8.4%
O=C(CSc1c2c(nc3cc(Cl)ccc13)CCCC2)NCc1ccco1	-19.0%	i	-4.7%	17.8µM*	?	-44.1%
Cc1cc(C(=O)CCl)c(C)n1CCc1ccc(F)cc1	5.8µM*	nt	?	?	5.17µM*	-71.6%
CCCNC(=O)c1ccc2c(c1)sc1nc(-c3ccc(C)cc3)cn12	nt	nt	nt	-16.2%	nt	0.7%
C=CC[C@H](CC(=O)N(CCO)Cc1ccccc1)C(=O)N[C@H](COC(=O)[C@@H](CC=C)CC(=O)OC(C)(C)C)Cc1c[nH]c2ccccc12	?	12.6µM*	22.4µM*	?	?	-20.2%
c1cc2c3c(c1)CCCN3CCC2	nt	nt	nt	-8.4%	nt	1.4%
CC1C(=O)N(Cc2cn(CC3CCCCC3)nn2)CCS(=O)(=O)N1Cc1ccc(-c2ccc(Cl)cc2)cc1 (stereo not given)	?	?	?	?	16.4µM*	-3.3%
CSc1cccc(NC(=O)c2ccc3c(c2)c(C)c(C)n3Cc2ccc(F)cc2)c1	nt	nt	nt	-22.6%	nt	-21.4%
Cc1c(CCC(=O)NCCCn2ccnc2)c(=O)oc2c(C)c3occ(C(C)(C)C)c3cc12	?	?	?	?	18.4µM*	-25.0%
O=C1c2ccccc2-c2onc3c(N4CCN(C5CCCCC5)CC4)cc(NCCO)c1c23	nt	nt	nt	-21.3%	nt	-18.2%
COc1cc(/C=C/c2nc3ccccc3nc2/C=C/c2cc(OC)c(OC)c(OC)c2)cc(OC)c1OC	nt	nt	nt	3.2%	nt	-8.7%
SMILES	HT1080-NT tox	S2 tox	ATXN2 expr inh	TGFb inhibitor	HT1080 IDH1KD tx	HepG2 viability
C=C(C)COc1ccc(-c2[nH]ncc2Oc2cccc(OC)c2)c(O)c1	23.1µM*	i	-34.2%	?	?	17.8µM*
Cc1cc(S(=O)(=O)c2ccc([N+](=O)[O-])cn2)ccc1Br	2.31µM*	nt	?	?	3.66µM*	1.9%
COc1ccc(-c2nc(CSCC(=O)N3CCN(c4cc(Cl)ccc4C)CC3)c(C)o2)cc1	nt	nt	nt	17.8µM*	nt	-33.5%
C[n+]1c2cc(N)ccc2cc2ccc(N)cc21 (tested in a mixture with another compound)	nt	nt	3.16µM*	nt	nt	nt
CC1(C)SC(=S)N(/N=C/c2ccccc2O)C1N(O)C(=O)Nc1ccccc1 (stereo not given)	18.4µM*	i	3.7%	?	?	-29.4%
Cc1cccn2c(=O)c(C(=O)NCc3cccc(F)c3)cnc12	nt	i	-4.0%	-5.0%	nt	-13.1%
CC(=O)Nc1cc(C(=O)N2CC3(C)CC2CC(C)(C)C3)cc2ncn(CCc3ccccn3)c12 (stereo not given)	nt	i	nt	nt	nt	nt
CCc1ccc(-c2cn3nc(C)c(C)nc3n2)cc1	-0.7%	nt	5.01µM*	-13.2%	2.1%	-7.1%
Nc1nnnn1-c1ccccc1	nt	i	-5.9%	nt	nt	nt
CN(C)C1CCN(Cc2cc(COCc3ccccc3)c3cccnc3c2O)C1 (stereo not given)	nt	?	?	?	nt	-13.2%
CCCCCCCCN1C(=O)[C@H](CC(=O)NCc2cccc(C(F)(F)F)c2)C[C@@]2(C(=O)OCC)CCCC=C12	-27.0%	?	-8.4%	nt	14.6µM*	nt
c1cc2c(cc1C1CCCCC1)c1c3n2CCN=C3CCC1	20.6µM*	i	-13.5%	?	?	-118.6%
Cc1nn(-c2ccccc2)c(C)c1C(=O)OC(C)C(=O)NC1CCCCC1 (stereo not given)	20.6µM*	i	-35.8%	7.4%	-13.6%	-0.4%
COc1ccc(-c2noc(-c3cccc(OC)c3OC)n2)cc1	nt	nt	nt	4.6%	nt	-28.5%
C=CCC[C@H](Cc1ccc(F)cc1)C(=O)O[C@H](CNC(=O)[C@@H](CC=C)CC(=O)N(CCO)Cc1ccccc1)c1ccccc1	?	22.4µM*	?	?	?	-58.4%
CC1C(=O)N(Cc2cn(CC3CCCCC3)nn2)CCS(=O)(=O)N1Cc1ccc(-c2ccc(Cl)c(Cl)c2)cc1 (stereo not given)	?	?	-26.5%	?	-24.8%	-25.7%
Nc1nc2[nH]cc(CCc3ccc(C(=O)N[C@@H](CCC(=O)O)C(=O)O)cc3)c2c(=O)[nH]1	nt	nt	-14.5%	-13.7%	nt	-6.9%
CN1CCN(c2ccc(NC(=O)COc3ccccc3Cl)cc2)CC1	1.6%	i	-7.0%	3.7%	-3.1%	-34.4%
CC1CC=CC2C1C(=O)N(Cc1ccccc1)C2c1ccc2ccccc2c1C=Cc1ccccc1 (stereo not given)	nt	nt	nt	5.8%	nt	-2.3%
CN(c1ccccc1)c1ccc(/C=N/NC(=O)CC#N)cc1	-5.5%	i	12.6µM*	-9.1%	-25.2%	-6.7%

Screening data as filed in PubChem.
